RECQ1 inh – qHTS Assay for Inhibitors of RecQ-Like Dna Helicase 1 (RECQ1). 240,000 tested, 0.54% active. RECQ1 DNA unwinding, red fluorescence kinetic read. Potency, µM (series often up to 57.3 µM), without a hit: top-dose activity, negative = inhibition, actives largely listed as inhibitors. AID 2549, 2010;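 note: plate controls were vehicle for no effect and no enzyme for full effect; nearly all actives have a fitted effect of over 30% in size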
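50 nM RECQ1T1 preincubated 15 min with compound in Tris pH 8.0 buffer with MgCl2, DTT, Tween-20 and 2.5 ug/ml poly(dI-dC); started with 200 nM TAMRA/BHQ-2 forked duplex and 2 mM ATP. Unwinding read as fluorescence (525/598 nm), two reads 2 h apart.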
WRN helicase inh-1 – qHTS for Inhibitors of WRN Helicase; 360,000 tested, 0.46% active; AID 651768, 2012; WRN helicase unwinding, fluorescent forked duplex, kinetic; Bifunctional 3'-5' exonuclease/ATP-dependent helicase WRN (Homo sapiens), Q14191; Potency, µM (doses to about 114 µM), for the others: at the top dose activity change, negative = inhibition, usual class: inhibitors; note: % is set by controls: 0 for no effect and ±100 for the full control effect; nearly all actives have a fitted effect of over 55% in size
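Fluorescence dequenching readout, ex 525 nm/em 598 nm, kinetic mode: forked duplex DNA (100 nM final) with adjacent fluorophore and quencher unwound by WRN (20 nM final) with 2 mM ATP. Compound preincubation 15 min, room temperature.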
L3MBTL1 inh – qHTS Assay for the Inhibitors of L3MBTL1 | 230,000 tested, 0.66% active | Potency, µM (doses to about 57.1 µM), for inactives: top-dose activity, negative = inhibition, most hits filed as inhibitors | AID 485360, 2010 | AlphaScreen L3MBTL1–H3K9me1 peptide binding; note: % is set by controls: 0 for no effect and ±100 for the full control effect; nearly all actives have a fitted effect of over 60% in size
Target sequence (Q9Y468 whole entry, looked up): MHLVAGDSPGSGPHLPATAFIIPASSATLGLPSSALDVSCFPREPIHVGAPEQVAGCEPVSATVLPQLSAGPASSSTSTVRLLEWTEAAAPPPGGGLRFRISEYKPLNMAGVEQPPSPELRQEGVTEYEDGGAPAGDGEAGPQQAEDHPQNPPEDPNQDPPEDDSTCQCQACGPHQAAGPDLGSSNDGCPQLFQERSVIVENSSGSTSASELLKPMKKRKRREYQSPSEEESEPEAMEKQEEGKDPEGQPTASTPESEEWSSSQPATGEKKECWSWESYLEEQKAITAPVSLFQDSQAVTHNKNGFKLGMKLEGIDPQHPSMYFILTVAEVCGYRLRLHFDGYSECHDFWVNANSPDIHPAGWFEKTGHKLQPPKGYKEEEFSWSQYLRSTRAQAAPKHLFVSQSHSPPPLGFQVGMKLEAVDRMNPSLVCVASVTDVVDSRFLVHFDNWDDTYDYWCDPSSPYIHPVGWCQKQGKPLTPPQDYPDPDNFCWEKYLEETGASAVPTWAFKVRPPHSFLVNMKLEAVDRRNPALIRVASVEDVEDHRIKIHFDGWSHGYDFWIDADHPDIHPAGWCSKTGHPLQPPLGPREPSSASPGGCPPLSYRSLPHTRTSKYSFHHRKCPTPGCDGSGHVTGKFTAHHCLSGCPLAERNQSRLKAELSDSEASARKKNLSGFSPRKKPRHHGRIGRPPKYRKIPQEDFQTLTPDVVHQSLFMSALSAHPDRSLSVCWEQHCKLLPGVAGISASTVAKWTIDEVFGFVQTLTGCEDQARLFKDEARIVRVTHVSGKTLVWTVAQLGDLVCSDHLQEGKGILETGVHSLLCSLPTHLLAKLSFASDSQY
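L3MBTL1 50 nM + b-AHA-H3(1-15)K9me1 75 nM, 30 min RT; compound added, 30 min RT; streptavidin donor/Ni-chelate acceptor beads 10 ug/mL each final, 30 min RT dark; AlphaScreen read.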
APE1 inh – qHTS Assay for Inhibitors of the Human Apurinic/apyrimidinic Endonuclease 1 (APE1). DNA repair nuclease/redox regulator APEX1 (Homo sapiens), P27695. recombinant APE1, TAMRA/BHQ-2 abasic DNA cleavage fluorescence. Potency, µM (doses to about 65.8 µM), inactives show top-dose activity change, negative = inhibition, hits mostly inhibitors. 350,000 tested, 0.35% active. AID 2517, 2012;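 note: plate controls were vehicle for no effect and reference inhibitor for full effect; nearly all actives have a fitted effect of over 55% in size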
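Step 1: APE1 (0.75 nM) with compound, 15 min RT. Step 2: add 50 nM fluorophore/quencher THF duplex. Step 3: three fluorescence reads 60 s apart (525/598 nm); read 3 minus read 1 = reaction progress.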
BLM helicase inh-1 – qHTS Assay for Inhibitors of Bloom's syndrome helicase (BLM); RecQ-like DNA helicase BLM (Homo sapiens), P54132; recombinant BLM DNA unwinding, fluorescence dequenching; Potency, µM (series often up to 56.1 µM), for inactives: top-dose activity change, negative = inhibition, usual class: inhibitors; 350,000 tested, 0.2% active; AID 2528, 2010;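 note: plate controls were vehicle for no effect and no enzyme for full effect; nearly all actives have a fitted effect of over 35% in size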
WRN helicase inh-2 – qHTS for Inhibitors of WRN Helicase: Confirmatory Assay for Cherry-picked Compounds; shares compounds with WRN helicase inh-1; WRN helicase DNA unwinding, fluorescence kinetic; Potency, µM (series often up to 57.1 µM), inactives show at the highest dose activity, negative = inhibition, usual class: inhibitors; 610 tested, 63% active; note: nearly all actives have a fitted effect of over 65% in size
TO DNA binding – qHTS for Inhibitors of WRN Helicase: Thiazole Orange DNA Binding Counterscreen; Potency, µM (doses to about 57.1 µM), inactives show at the highest dose activity change, negative = inhibition, usual class: inhibitors; thiazole orange DNA binding displacement, fluorescence; shares compounds with WRN helicase inh-1; AID 720499, 2013; 610 tested, 10% active;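 note: drop in dye fluorescence marks compound binding to DNA; % is set by controls: 0 for no effect and ±100 for the full control effect; nearly all actives have a fitted effect of over 60% in size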
BLM helicase inh-2 – qHTS for Inhibitors of WRN Helicase: BLM Helicase Counterscreen for WRN Inhibitors; shares compounds with WRN helicase inh-1; Recombinant BLM helicase DNA unwinding, red fluorescence; Potency, µM (highest dose often 57.1 µM), for inactives: at the highest dose activity change, negative = inhibition, hits mostly inhibitors; 610 tested, 60% active; AID 720503, 2013; note: nearly all actives have a fitted effect of over 60% in size
An asterisk follows results filed as active; i = inactive; ? = inconclusive; nt = no result shown; [ ] = another dose, or the depositor's remark. Shown are actives, neighbours in structure and some others; about 0.92% of the full set was active somewhere. Calls come from the whole dose curve; as a rule, active = well fitted curve in the direction sought with a large enough effect; inconclusive = small, poorly fitted or top-dose-only effect, or another doubt; inactive = no such curve, though single readings can be large; an effect the other way counts as inactive or inconclusive. Potency is the fitted concentration of half-maximal effect.

SMILES | RECQ1 inh | WRN helicase inh-1 | L3MBTL1 inh | APE1 inh | BLM helicase inh-1 | WRN helicase inh-2 | TO DNA binding | BLM helicase inh-2
O=C(N/N=C/c1cccc2nccnc12)c1ccccc1O | -6% | -4% | ? | 5% | 2% | nt | nt | nt
COc1cc(NC(=O)c2noc3c2CCC3)c(OC)cc1Cl | -11% | ? | nt | ? | 4% | ? | -5% | 22µM*
O=C(COC(=O)Cc1cccc(C(F)(F)F)c1)NC(=O)NC1CCCC1 | nt | -15% | 4% | -10% | nt | nt | nt | nt
Cn1cccc1/C=C1\SC(=O)N(CC(=O)Nc2ccc(Cl)cc2)C1=O | -7% | 1% | -6% | 4% | -1% | nt | nt | nt
CC(=O)[C@@]1(O)Cc2c(O)c3c(c(O)c2[C@H](O[C@H]2C[C@H](N)[C@H](O)[C@H](C)O2)C1)C(=O)c1ccccc1C3=O | nt | nt | nt | nt | nt | 24µM* | i | 24µM*
O=C(c1cc(Br)c(Br)s1)N1CCOCC1 | nt | 0% | 13% | 18% | nt | nt | nt | nt
COc1cc(NS(=O)(=O)c2ccc(C)cc2)c2ncccc2c1 | -2% | -10% | 9% | 1% | -3% | nt | nt | nt
O=C(Nc1cc(-c2nc3ccccc3o2)ccc1Cl)c1sc2c([N+](=O)[O-])cccc2c1Cl | nt | nt | nt | nt | -3% | nt | nt | nt
COc1cccc(-n2c(C)cc(/C=C3/C(=N)N4C(=NC3=O)SN=C4S(C)(=O)=O)c2C)c1 | -12% | -18%[57.1 µM] | nt | 18% | -23% | nt | nt | nt
NC1=NC(=O)/C(=C/c2ccc(-c3ccc(S(N)(=O)=O)cc3)o2)S1 | nt | 35µM* | -6% | -6% | ? | 19µM* | 70% | 11µM*
CN1CCN(C2=C(Cl)C(=O)c3ccccc3C2=O)CC1 | nt | ? | nt | nt | nt | ? | -14% | 3.4µM*
CCN(CC)c1ccc2c(c1)C(=O)N(C)C2=O | -5% | 1% | 31% | 3% | -3% | nt | nt | nt
O=C(c1ccc(=O)oc1)N1CCOCC1 | -10% | ? | 4.5µM* | 14µM* | 49% | 5.4µM* | -1% | 3µM*
C/C=C\C1=CCCC1Nc1ncnc2ccc(-c3c(C)noc3C)cc12 (stereo unspecified) | -7% | nt | nt | -12% | -12% | nt | nt | nt
COc1cccc(OC)c1-c1cc(C(=O)NC2(C(=O)O)C3CC4CC(C3)CC2C4)nn1-c1ccc(C(=O)N(C)CCCN(C)C)cc1C(C)C (stereo unspecified) | -9% | nt | nt | 17% | 4% | nt | nt | nt
Nc1nc2c(s1)CCc1c-2cnn1-c1ccccc1 | ? | -25% | 32µM* | -9% | 0% | 30µM* | -16% | 30µM*
CO[C@H]1COC(=O)[C@@H](Cc2ccccc2)NC(=O)[C@@H](C)COC(=O)CCC[C@@H]1C | i[11.5 µM] | nt | nt | 3%[12.4 µM] | -3%[12.4 µM] | nt | nt | nt
Nc1ccc(Nc2ccccc2N)cc1 | 0% | -28% | -2% | -3% | ? | nt | nt | nt
O=C(c1ccccc1O)N1CCOCC1 | 7% | -4% | 4% | -1% | -2% | nt | nt | nt
Cc1c(Cc2ccccc2)c(=O)oc2c(O)c(O)ccc12 | i | 28µM* | -11% | 0% | 13µM* | 6.8µM* | -17% | 6.8µM*
COc1cc(/C=C2/C(=O)c3cccc([N+](=O)[O-])c3C2=O)c(Br)cc1O | 25µM* | 4.2µM* | -15% | ? | -19% | ? | ? | ?
c1ccc(C(O[C@H]2CCCN(CCc3ccc4c(c3)OCO4)C2)c2ccccc2)cc1 | nt | nt | nt | -4% | nt | nt | nt | nt
CC(=O)N(C1=C(Cl)C(=O)c2ccccc2C1=O)C1CCCCC1 | -1% | 14µM* | ? | -6% | -1% | -27% | -16% | ?
COc1ccc(NC(=O)c2sc3nc4c(cc3c2N)CN(Cc2ccccc2)CC4)c(OC)c1 | nt | nt | nt | nt | -4% | nt | nt | nt
CN(C)c1ccc(C=Cc2nccc3ccccc23)cc1 | nt | 79µM* | nt | nt | nt | ? | 221% | ?
SMILES | RECQ1 inh | WRN helicase inh-1 | L3MBTL1 inh | APE1 inh | BLM helicase inh-1 | WRN helicase inh-2 | TO DNA binding | BLM helicase inh-2
Nc1nc(Sc2ccc([N+](=O)[O-])c3nonc23)c2[nH]cnc2n1 | nt | 11µM* | nt | nt | nt | 22µM* | 43µM* | 15µM*
O=C1CCCC2=C1C1O[C@](CCCCN3C(=O)c4ccccc4C3=O)(Cc3c1ccc1ccccc31)O2 | nt | nt | nt | -28%[12.4 µM] | -1%[12.4 µM] | nt | nt | nt
O=[N+]([O-])c1cccc2cn[nH]c12 | 1% | 4% | -6% | -10% | 4% | nt | nt | nt
O=C(O)COc1ccccc1/C=C1\SC(=S)N(NC(=O)c2ccccc2O)C1=O | nt | ? | 13µM* | 15% | nt | ? | -9% | -23%
Cc1cc(C)cc(C(=O)N2CC(=O)Nc3ccc(Br)cc3C2c2ccccc2)c1 (stereo unspecified) | nt | nt | nt | nt | -9% | nt | nt | nt
O=c1ncccn1[C@@H]1O[C@H](CO)[C@@H](O)[C@H]1O | -3% | nt | nt | -2% | -5% | nt | nt | nt
O=C(Nc1cccnc1)c1cnn2c1NC(=C1CC1)C=C2C(F)F | nt | nt | nt | 41% | nt | nt | nt | nt
CC1(C)OC(=O)C(=Cc2ccc(-c3ccc(S(N)(=O)=O)cc3)o2)C(=O)O1 | i | ? | ? | -8% | 3% | ? | -10% | ?
Cc1nn(-c2ccccc2)c2nc(=O)n(-c3ccccc3)cc12 | -4% | ? | 0% | 0% | 3% | -17% | 0% | -13%
Oc1ccc(O)c(Cc2nc3ccccc3[nH]2)c1 | i | 89µM* | -18% | -2% | -4% | 22µM* | ? | 6.8µM*
O=C(Nc1ccc(Cl)cc1)C1CCN(S(=O)(=O)c2ccc(Br)s2)CC1 | nt | nt | nt | nt | -4% | nt | nt | nt
O=C(Nc1cccc(-c2cnc3ccccc3n2)c1)c1cccc(NC(=O)c2ccco2)c1 | ? | ? | nt | -4% | -13% | -29% | 1% | ?
O=C(Nc1cccc(C(=O)Nc2ccccc2C(=O)O)c1)c1cccc(Cl)c1 | nt | -23% | nt | nt | nt | nt | nt | nt
